From PubChem BioAssay (EPA / NIEHS)
Results filed as inconclusive are left out. More than one record can exist for a structure, and the calls need not agree. Active and inactive are the calls of the source. The calls were made as follows, unless noted: active = hit-call score of the fitted dose curve at least 0.9, where 1 is the maximum; inactive = score below 0.9.

Tests used:
[1] = ATG_PBREM_CIS: Attagene CIS-FACTORIAL HepG2 Assay for human Phenobarbital-responsive Enhancer Module (PBREM) (AID 2282955); details: HepG2 PBREM cis-reporter, Attagene multiplexed transcription; actives raise or lower the signal
Method in brief: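 Cells were transfected with cis-element reporter units and treated for 24 h, after which RNA was extracted and reporter transcripts measured by RT-PCR and capillary electrophoresis.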

[2] = biological target: Paired box protein Pax-6 (Homo sapiens) (UniProt P26367); experiment: ATG_Pax6_CIS: Attagene CIS-FACTORIAL HepG2 Assay for human Paired Box 6 (PAX6) (AID 2282956); details: HepG2 CIS-FACTORIAL PAX6 reporter transcription, RNA readout; actives raise or lower the signal
Method in brief: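 HepG2 cells transiently transfected with cis-promoter-driven multiplexed reporter units sensing endogenous transcription factor activity; 24 h chemical exposure. Reporter mRNA quantified by RT-PCR, 6-FAM labelling, HpaI digestion and capillary electrophoresis; bidirectional fit versus DMSO baseline.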

[3] = ATG_PXRE_CIS: Attagene CIS-FACTORIAL HepG2 Assay for human Pregnane X Receptor Element (PXRE) (AID 2282957); details: HepG2 Attagene CIS-FACTORIAL PXRE reporter, mRNA; actives raise or lower the signal
Method in brief: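 Multiplexed cis-reporter assay in transiently transfected human HepG2 cells; 24 h chemical exposure. Reporter transcripts quantified by RT-PCR with fluorescent labeling and capillary electrophoresis.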

[4] = ATG_PPRE_CIS: Attagene CIS-FACTORIAL HepG2 Assay for human Peroxisome Proliferator-activated Response Element (PPRE) (AID 2282958); details: HepG2 PPRE cis-element reporter, Attagene transcription factor profiling; actives raise or lower the signal
Method in brief: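 In this cell-based multiplex, a PPRE cis element drives a reporter sequence in transiently transfected HepG2 cells. Following 24 h treatment, labeled cDNA amplicons are sized and quantified by capillary electrophoresis, with DMSO defining baseline.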

[5] = ATG_RORE_CIS: Attagene CIS-FACTORIAL HepG2 Assay for human RAR-related Orphan Receptor Element (RORE) (AID 2282959); details: HepG2 Attagene cis-factorial RORE reporter, mRNA; actives raise or lower the signal
Method in brief: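 Endogenous factor activity at a cis response element is read as reporter transcript levels in HepG2 cells, 24 h post-dose. Transcripts are quantified by RT-PCR with capillary electrophoresis, and data fitted in both directions against DMSO.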

[6] = ATG_Sox_CIS: Attagene CIS-FACTORIAL HepG2 Assay for human SRY-box transcription factor (SOX) (AID 2282960); details: HepG2 Attagene cis-factorial SOX reporter, mRNA; actives raise or lower the signal
Method in brief: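 Measures mRNA induction of a SOX1-associated reporter in HepG2 after 24 h dosing. Fluorescently labelled RT-PCR fragments are separated by capillary electrophoresis, and gain or loss relative to DMSO control is fitted.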

[7] = biological target: Transcription factor Sp1 (Homo sapiens) (UniProt P08047); experiment: ATG_Sp1_CIS: Attagene CIS-FACTORIAL HepG2 Assay for human Specificity Protein 1 (Sp1) (AID 2282961); details: HepG2 Sp1 cis-reporter transcription, actives raise or lower the signal
Method in brief: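 Cells: HepG2, transiently transfected with cis-regulated multiplexed reporters. Exposure: 24 h. Detection: reporter transcripts amplified, fluorescently labeled, restriction-digested and sized by capillary electrophoresis. Analysis: bidirectional fit relative to DMSO.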

[8] = ATG_SREBP_CIS: Attagene CIS-FACTORIAL HepG2 Assay for human Sterol Regulatory Element Binding (SREBP) (AID 2282962); details: HepG2 Attagene cis-factorial SREBP reporter, mRNA; actives raise or lower the signal
Method in brief: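 HepG2 cells transiently transfected with multiplexed cis-promoter reporter units sensing endogenous transcription factors; reporter mRNA measured 24 h after dosing by RT-PCR, 6-FAM labeling, HpaI digestion and capillary electrophoresis. Bidirectional fit versus DMSO.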

[9] = biological target: Signal transducer and activator of transcription 3 (Homo sapiens) (UniProt P40763); experiment: ATG_STAT3_CIS: Attagene CIS-FACTORIAL HepG2 Assay for human Signal Transducer and Activator of Transcription 3 (STAT3) (AID 2282963); details: HepG2, Attagene cis-factorial STAT3 reporter transcription; actives raise or lower the signal
Method in brief: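 Values derive from bidirectional fits relative to DMSO of reporter mRNA levels, measured by RT-PCR with capillary electrophoresis, in HepG2 cells carrying transiently transfected cis-regulated reporter units and exposed 24 h.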

[10] = ATG_TA_CIS: Attagene CIS-FACTORIAL HepG2 Assay for human TA Basal Promoter (AID 2282964); details: HepG2 Attagene CIS-factorial TA basal promoter reporter; actives raise or lower the signal
Method in brief: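 Multiplexed mRNA reporter assay, HepG2, 24 h. Reporter cDNA amplified, 6-FAM primer-extended, HpaI-cut, CE-sized; DMSO = negative control and baseline.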

[11] = ATG_TCF_b_cat_CIS: Attagene CIS-FACTORIAL HepG2 Assay for human T-Cell-Factor with beta-catenin (TCF/b-cat) (AID 2282965); details: HepG2 TCF/beta-catenin cis-reporter transcription, actives raise or lower the signal
Method in brief: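 HepG2, transient MRTU transfection, cis-element-driven reporters (endogenous TFs). 24 h compound exposure. Readout: reporter mRNA by RT-PCR + 6-FAM primer extension, HpaI digest, capillary electrophoresis. Gain/loss fit vs DMSO baseline.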

[12] = ATG_TAL_CIS: Attagene CIS-FACTORIAL HepG2 Assay for human TAL Basal Promoter (AID 2282966); details: HepG2 Attagene cis-factorial TAL promoter reporter; actives raise or lower the signal;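 also: background control endpoint measuring basal TAL promoter reporter mRNA not a specific factor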
Method in brief: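 Steps: transfect HepG2 with multiple reporter transcription units; dose 24 h; isolate RNA, reverse-transcribe, PCR-amplify, label with 6-FAM, digest with HpaI; resolve by capillary electrophoresis. Bidirectional fitting against DMSO baseline.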

[13] = ATG_TGFb_CIS: Attagene CIS-FACTORIAL HepG2 Assay for human Transforming Growth Factor (TGF) (AID 2282967); details: HepG2 Attagene CIS TGFb reporter, mRNA transcription; actives raise or lower the signal
Method in brief: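 Transcript-level reporter readout: HepG2 transfectants, 24 h exposure, RNA to cDNA, reporter-specific PCR, fluorescent primer extension, capillary sizing against ROX standards. Gain- or loss-of-signal relative to DMSO.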

[14] = ATG_VDRE_CIS: Attagene CIS-FACTORIAL HepG2 Assay for human Vitamin D Receptor Element (VDRE) (AID 2282968); details: HepG2 VDRE cis-reporter transcription, actives raise or lower the signal
Method in brief: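 Cell-based multiplexed reporter format in human liver HepG2 cells, 24 h post-dose. Fluorescence from capillary electrophoresis of reporter cDNA gives the signal, with DMSO as negative control and baseline.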

[15] = biological target: Estrogen receptor (Homo sapiens) (UniProt P03372); experiment: ATG_ERa_TRANS: Attagene TRANS-FACTORIAL HepG2 Assay for human Estrogen Receptor alpha (ERa) (AID 2282970; active = hit-call score of the fitted dose curve at least 0.9, where 1 is the maximum); details: HepG2 Attagene TRANS ERa GAL4 reporter, mRNA
Method in brief: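 Multiplexed cell-based reporter format in HepG2: chimeric ERa-Gal4 protein drives GAL4-UAS reporter transcription. Fluorescent reporter mRNA quantified by capillary electrophoresis 24 hours after dosing; endpoint fitted as signal gain against DMSO.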

[16] = biological target: Steroid hormone receptor ERR1 (Homo sapiens) (UniProt P11474); experiment: ATG_ERRa_TRANS: Attagene TRANS-FACTORIAL HepG2 Assay for human Estrogen-Related Receptor alpha (ERRa) (AID 2282971; active = hit-call score of the fitted dose curve at least 0.9, where 1 is the maximum); details: HepG2 Attagene TRANS reporter, ERRa transactivation
Method in brief: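 Signal gain relative to DMSO for an ERRa-Gal4 chimeric receptor, read as reporter mRNA by RT-PCR/capillary electrophoresis. Human HepG2 liver cells, transient multiplex reporter transfection, 24 h chemical exposure.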

[17] = biological target: X-box-binding protein 1 (Homo sapiens) (UniProt P17861); experiment: ATG_Xbp1_CIS: Attagene CIS-FACTORIAL HepG2 Assay for human X-box Binding Protein 1 (XBP1) (AID 2282972); details: HepG2 XBP1 cis-element reporter, Attagene multiplex; actives raise or lower the signal
Method in brief: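 HepG2 cells transiently transfected with multiple cis-element reporter units report endogenous TF activity; 24 h exposure, then reporter mRNA measured by RT-PCR, 6-FAM labelling, HpaI digestion and capillary electrophoresis. Bidirectional fitting versus DMSO.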

[18] = ATG_M_19_TRANS: Attagene TRANS-FACTORIAL HepG2 Assay for M19 Transcription Factor (Internal Marker) (AID 2282974; active = hit-call score of the fitted dose curve at least 0.9, where 1 is the maximum); details: HepG2 Attagene TRANS-FACTORIAL M19 internal marker reporter
Method in brief: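 Reporter mRNA induction was measured in transfected HepG2 cells 24 h after dosing. Endpoint fitted upward relative to DMSO and serves as a background control within the multiplexed TRANS panel.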

[19] = ATG_GAL4_TRANS: Attagene TRANS-FACTORIAL HepG2 Assay for GAL4 (Internal Marker) (AID 2282976; active = hit-call score of the fitted dose curve at least 0.9, where 1 is the maximum); details: HepG2 Attagene TRANS GAL4 internal marker reporter
Method in brief: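 Liver HepG2 line bearing multiplexed GAL4-UAS reporter constructs; 24 h chemical treatment. Transcripts were quantified as fluorescent fragments on capillary electrophoresis after RT-PCR and HpaI cut, with activity fitted upward from DMSO.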

[20] = biological target: Nuclear receptor subfamily 1 group I member 3 (Homo sapiens) (UniProt Q14994); experiment: ATG_CAR_TRANS: Attagene TRANS-FACTORIAL HepG2 Assay for human Constitutive Androstane Receptor (CAR) (AID 2282969; active = hit-call score of the fitted dose curve at least 0.9, where 1 is the maximum;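 also: activators raise reporter mRNA above DMSO so AC50 marks induction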); details: HepG2 Attagene TRANS-FACTORIAL CAR reporter
Method in brief: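 HepG2 cells transiently transfected with GAL4-UAS reporter units; TRANS format reads activity of exogenous chimeric NR-Gal4 protein. After 24 h dosing, reporter mRNA quantified by RT-PCR, 6-FAM labelling and capillary electrophoresis; gain of signal fitted against DMSO.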

Measured: AC50

Chain of X-box-binding protein 1 (Homo sapiens) (P17861 whole entry, looked up): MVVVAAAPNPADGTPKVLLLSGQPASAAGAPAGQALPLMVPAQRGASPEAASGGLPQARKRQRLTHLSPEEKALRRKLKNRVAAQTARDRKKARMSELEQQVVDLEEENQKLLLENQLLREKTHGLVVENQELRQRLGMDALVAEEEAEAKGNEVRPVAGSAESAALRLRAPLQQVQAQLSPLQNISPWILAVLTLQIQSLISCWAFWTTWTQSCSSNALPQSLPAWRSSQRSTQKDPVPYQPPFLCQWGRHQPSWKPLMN
Chain of Paired box protein Pax-6 (Homo sapiens) (P26367 whole entry, looked up): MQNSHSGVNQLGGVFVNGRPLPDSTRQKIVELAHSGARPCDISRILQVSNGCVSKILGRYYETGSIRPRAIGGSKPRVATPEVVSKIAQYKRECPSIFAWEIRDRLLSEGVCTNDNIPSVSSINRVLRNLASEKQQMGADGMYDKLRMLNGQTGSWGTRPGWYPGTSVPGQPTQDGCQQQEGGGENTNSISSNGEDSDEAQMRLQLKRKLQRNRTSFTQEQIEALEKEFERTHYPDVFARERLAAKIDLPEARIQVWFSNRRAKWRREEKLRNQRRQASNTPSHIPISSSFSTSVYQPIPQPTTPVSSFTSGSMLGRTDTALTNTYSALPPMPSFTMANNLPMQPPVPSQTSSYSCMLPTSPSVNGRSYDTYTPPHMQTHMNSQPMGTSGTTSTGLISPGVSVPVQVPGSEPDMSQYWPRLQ
Chain of Steroid hormone receptor ERR1 (Homo sapiens) (P11474 whole entry, looked up, the tested form may be a part): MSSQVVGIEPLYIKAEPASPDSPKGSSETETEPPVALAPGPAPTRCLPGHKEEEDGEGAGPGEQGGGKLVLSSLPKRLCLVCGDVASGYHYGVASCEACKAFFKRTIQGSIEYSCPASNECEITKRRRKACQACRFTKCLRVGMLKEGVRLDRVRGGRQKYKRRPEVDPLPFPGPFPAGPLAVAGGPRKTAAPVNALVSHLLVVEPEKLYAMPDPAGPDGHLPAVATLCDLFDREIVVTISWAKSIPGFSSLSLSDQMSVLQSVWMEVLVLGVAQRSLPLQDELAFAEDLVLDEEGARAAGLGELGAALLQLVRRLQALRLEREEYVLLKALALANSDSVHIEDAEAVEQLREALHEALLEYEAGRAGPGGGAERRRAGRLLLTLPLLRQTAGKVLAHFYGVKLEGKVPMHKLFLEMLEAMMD
Chain of Transcription factor Sp1 (Homo sapiens) (P08047 whole entry, looked up): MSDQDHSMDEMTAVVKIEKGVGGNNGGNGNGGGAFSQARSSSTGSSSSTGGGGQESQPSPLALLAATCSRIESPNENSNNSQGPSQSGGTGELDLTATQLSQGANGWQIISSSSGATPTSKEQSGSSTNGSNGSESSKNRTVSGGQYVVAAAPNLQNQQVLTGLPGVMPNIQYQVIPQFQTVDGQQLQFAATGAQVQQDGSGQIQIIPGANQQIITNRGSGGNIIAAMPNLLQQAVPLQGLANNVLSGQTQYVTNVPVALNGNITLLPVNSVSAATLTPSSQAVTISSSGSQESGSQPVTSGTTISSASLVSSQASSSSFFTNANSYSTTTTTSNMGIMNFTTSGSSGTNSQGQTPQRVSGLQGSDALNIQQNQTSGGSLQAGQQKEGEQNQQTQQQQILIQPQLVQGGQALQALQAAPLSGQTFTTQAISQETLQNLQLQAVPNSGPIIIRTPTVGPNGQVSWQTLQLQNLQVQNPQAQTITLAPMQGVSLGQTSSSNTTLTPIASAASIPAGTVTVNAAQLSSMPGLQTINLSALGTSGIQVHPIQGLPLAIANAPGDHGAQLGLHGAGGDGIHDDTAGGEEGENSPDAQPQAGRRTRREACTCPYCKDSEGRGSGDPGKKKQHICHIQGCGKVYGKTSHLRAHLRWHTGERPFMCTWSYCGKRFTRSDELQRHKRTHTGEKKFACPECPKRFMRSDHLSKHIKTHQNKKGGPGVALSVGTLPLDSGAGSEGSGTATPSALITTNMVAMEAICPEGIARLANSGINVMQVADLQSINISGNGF
Chain of Nuclear receptor subfamily 1 group I member 3 (Homo sapiens) (Q14994 whole entry, looked up, the tested form may be a part): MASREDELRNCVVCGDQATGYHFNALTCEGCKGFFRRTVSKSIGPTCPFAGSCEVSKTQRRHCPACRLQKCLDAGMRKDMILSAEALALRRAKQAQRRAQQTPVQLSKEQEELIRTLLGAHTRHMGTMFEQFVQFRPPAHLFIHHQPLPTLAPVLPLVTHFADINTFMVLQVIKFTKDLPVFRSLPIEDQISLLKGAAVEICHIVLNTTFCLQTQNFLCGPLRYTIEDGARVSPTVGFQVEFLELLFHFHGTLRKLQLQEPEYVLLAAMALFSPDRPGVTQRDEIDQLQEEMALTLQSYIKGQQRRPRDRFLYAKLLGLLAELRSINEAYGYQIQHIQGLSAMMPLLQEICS
Chain of Estrogen receptor (Homo sapiens) (P03372 whole entry, looked up, the tested form may be a part): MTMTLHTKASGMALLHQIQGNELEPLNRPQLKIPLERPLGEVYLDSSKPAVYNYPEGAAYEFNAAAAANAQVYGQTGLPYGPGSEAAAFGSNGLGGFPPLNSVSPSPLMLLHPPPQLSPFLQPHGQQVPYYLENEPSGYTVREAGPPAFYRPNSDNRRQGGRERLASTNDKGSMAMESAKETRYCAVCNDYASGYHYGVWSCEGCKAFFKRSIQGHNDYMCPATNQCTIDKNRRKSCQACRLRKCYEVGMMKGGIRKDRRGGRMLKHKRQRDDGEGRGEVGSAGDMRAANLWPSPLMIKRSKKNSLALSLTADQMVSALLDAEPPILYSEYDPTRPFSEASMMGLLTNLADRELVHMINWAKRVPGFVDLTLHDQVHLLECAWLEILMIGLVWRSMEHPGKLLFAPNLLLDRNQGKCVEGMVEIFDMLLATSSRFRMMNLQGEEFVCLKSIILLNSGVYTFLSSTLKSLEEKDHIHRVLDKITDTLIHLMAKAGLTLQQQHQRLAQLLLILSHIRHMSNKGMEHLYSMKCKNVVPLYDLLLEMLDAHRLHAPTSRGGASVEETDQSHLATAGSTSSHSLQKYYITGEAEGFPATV
Chain of Signal transducer and activator of transcription 3 (Homo sapiens) (P40763 whole entry, looked up): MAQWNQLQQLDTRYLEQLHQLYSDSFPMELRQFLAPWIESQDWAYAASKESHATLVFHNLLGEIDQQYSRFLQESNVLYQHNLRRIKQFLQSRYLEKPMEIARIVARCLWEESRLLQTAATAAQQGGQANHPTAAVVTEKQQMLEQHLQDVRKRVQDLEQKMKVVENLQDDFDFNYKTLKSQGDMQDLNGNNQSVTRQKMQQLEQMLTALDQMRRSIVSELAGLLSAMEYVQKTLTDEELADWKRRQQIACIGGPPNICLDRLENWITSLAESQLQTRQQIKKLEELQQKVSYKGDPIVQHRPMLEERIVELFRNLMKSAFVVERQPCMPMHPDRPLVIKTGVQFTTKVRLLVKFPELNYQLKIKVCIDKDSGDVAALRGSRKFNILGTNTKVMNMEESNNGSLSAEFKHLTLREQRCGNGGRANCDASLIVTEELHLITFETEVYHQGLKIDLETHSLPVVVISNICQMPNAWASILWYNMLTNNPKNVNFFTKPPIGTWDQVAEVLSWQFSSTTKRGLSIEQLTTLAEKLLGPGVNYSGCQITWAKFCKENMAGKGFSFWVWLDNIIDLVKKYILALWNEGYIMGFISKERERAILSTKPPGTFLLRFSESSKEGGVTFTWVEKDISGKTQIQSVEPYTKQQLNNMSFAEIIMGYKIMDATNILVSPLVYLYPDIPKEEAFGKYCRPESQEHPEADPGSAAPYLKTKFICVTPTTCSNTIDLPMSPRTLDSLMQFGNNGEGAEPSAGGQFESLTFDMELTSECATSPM

c1ccc2cc3ccccc3cc2c1
inactive: [1] | [2] | [3] | [4] | [5] | [6] | [7] | [8] | [9] | [10] | [11] | [12] | [13] | [14] | [15] | [16] | [17] | [18]

CCCOc1ccc(S(=O)(=O)N2CCN(CC)CC2)cc1-c1nc2c(CC)n(Cc3ccccn3)nc2c(=O)[nH]1
inactive: [4] | [6] | [7] | [9] | [10] | [12] | [13] | [15]
active: [1] 2.66 µM | [2] 40200 nM | [3] 1.18 µM | [5] 2.63 µM | [8] 27500 nM | [11] 89800 nM | [14] 2.51 µM

O=C(O)c1ccc2c(c1)nc(C(=O)NC1CCN(C3CC3)CC1)n2Cc1cc(-c2ccc(Cl)s2)on1
active: [4] 149 nM
inactive: [1] | [2] | [3] | [5] | [6] | [7] | [8] | [9] | [10] | [11] | [13] | [15] | [17] | [19]

OCc1c[nH]c2ccccc12
inactive: [1] | [7] | [8] | [9] | [10] | [11] | [12] | [13] | [20] | [16] | [17] | [18] | [19]
active: [1] 5.11 µM [middle of 4 runs] | [3] 2.76 µM [middle of 5 runs] | [5] 2.51 µM [middle of 5 runs] | [14] 5.32 µM [middle of 5 runs] | [15] 5.36 µM [middle of 5 runs]
